GC-B act: human GC-B receptor activators, primary screen, HEK293 GC-B cells, cGMP TR-FRET, EC30 CNP | Atrial natriuretic peptide receptor 2 (Homo sapiens), P20594 | 0% at EC30 CNP, 100% saturating CNP | activation, % at 10 µM | 370,000 tested, 0.11% active;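 active = activation at 10 µM reaching about 35% in either raw or pattern-adjusted values, limit read from the data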
Target sequence (P20594 whole entry, looked up): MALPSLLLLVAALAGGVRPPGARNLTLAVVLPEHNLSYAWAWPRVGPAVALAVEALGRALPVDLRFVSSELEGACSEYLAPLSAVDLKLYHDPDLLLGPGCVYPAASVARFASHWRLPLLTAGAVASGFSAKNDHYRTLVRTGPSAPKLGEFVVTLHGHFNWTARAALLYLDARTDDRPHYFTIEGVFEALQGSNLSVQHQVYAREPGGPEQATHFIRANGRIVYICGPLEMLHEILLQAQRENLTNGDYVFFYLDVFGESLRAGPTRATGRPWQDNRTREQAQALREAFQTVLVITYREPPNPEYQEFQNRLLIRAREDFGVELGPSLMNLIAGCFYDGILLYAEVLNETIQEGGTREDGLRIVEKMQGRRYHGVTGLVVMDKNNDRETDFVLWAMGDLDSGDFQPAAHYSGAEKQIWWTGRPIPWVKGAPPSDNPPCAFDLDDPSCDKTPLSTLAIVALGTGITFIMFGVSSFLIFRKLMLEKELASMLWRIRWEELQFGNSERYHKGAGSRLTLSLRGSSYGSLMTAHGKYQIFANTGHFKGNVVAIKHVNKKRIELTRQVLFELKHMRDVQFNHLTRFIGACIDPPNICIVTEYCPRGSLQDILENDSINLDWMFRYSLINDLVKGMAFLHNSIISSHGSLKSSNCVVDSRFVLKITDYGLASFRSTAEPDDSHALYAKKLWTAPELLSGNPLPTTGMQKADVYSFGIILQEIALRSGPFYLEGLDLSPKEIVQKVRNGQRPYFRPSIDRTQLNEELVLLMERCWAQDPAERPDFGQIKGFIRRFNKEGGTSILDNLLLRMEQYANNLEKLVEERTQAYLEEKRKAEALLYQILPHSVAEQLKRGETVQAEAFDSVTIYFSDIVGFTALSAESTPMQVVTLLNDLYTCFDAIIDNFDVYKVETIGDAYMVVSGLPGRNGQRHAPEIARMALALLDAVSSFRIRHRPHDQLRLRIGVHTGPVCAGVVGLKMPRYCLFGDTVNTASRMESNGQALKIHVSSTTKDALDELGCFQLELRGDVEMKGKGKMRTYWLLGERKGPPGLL
bovine MsrA act: bovine MsrA enzyme activators, primary screen, biochemical, absorbance, HTS; Methionine sulfoxide reductase A (Bos taurus); 360,000 tested, 0.3% active; activation, % at 10.6 µM; purified bovine MsrA, absorbance read-out; in the data active = activation above about 7.5%;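 also: 0% = vehicle and 100% = reference activator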
MsrA inhibitor: bovine MsrA enzyme inhibitors, primary screen, biochemical, absorbance, HTS; Methionine sulfoxide reductase A (Bos taurus); purified bovine MsrA, absorbance read-out; inhibition, % at 15.5 µM; 360,000 tested, 0.75% active; AID 651718, 2012;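 also: 0% = vehicle wells with enzyme and 100% = reference inhibitor wells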
NPR1 activator: GC-A stimulated cGMP production enhancers – HEK293 GC-A cells, cGMP TR-FRET, EC30 ANP, primary screen | 0% at EC30 ANP, 100% saturating ANP | activation, % at 10 µM | 370,000 tested, 0.14% active; in the data active = activation above about 40%
MsrA conf: bovine MsrA inhibitors, retest, confirmation, biochemical, absorbance, HTS; inhibition, % at 15.5 µM; purified bovine MsrA, absorbance read-out; shares compounds with MsrA inhibitor; 2,300 tested, 41% active;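 also: coupled to thioredoxin reductase with NADPH and selenocystamine and DMSO as substrate; 0% = vehicle only and 100% = full effect of reference inhibitor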
The depositor's hits bear a star; / = no result shown. Rows were chosen to be rich in hits. Some 1.2% of all compounds tested hit in one or more screens of this group. Rule as the data show it, unless noted: active = inhibition above about 4.5%; inactive = the rest.

SMILES	GC-B act	bovine MsrA act	MsrA inhibitor	NPR1 activator	MsrA conf
Cc1ccnc(SCc2cc(=O)c(OC(=O)c3ccc(C)c([N+](=O)[O-])c3)co2)n1	2	/	/	2	/
Cc1[nH]c2ccccc2c1/C=N\NC(=O)c1ccccc1Cl	-3	-3	2	-4	/
CC(C)Oc1ccc(/C=N/NC(N)=S)cc1	2	-3	4.8*	1	2
O=C(NCCC1=CCCCC1)c1ccc(=O)oc1	0	-18	6.9*	-4	7.1*
Cc1ccc(-c2c(C(=O)NCC(C)C)oc(=O)c3ccccc23)cc1	-6	/	/	-19	/
Cc1cc2c(c(=O)o1)[C@@]1(C(=O)N(C)c3cccc(Br)c31)C1=C(CCCC1=O)O2	-2	/	0	-8	/
COc1ccc(OC)c(NC(=S)NCc2ccc(S(N)(=O)=O)cc2)c1	2	-2	3	0	/
Cc1nc(N)sc1C(=O)N/N=C/c1cccnc1	-4	-5	5.8*	-2	3
Oc1ccc(/C=N/NC(=S)Nc2cccnc2)cc1O	-4	-9	4	-5	/
Cc1c[nH]c2cccc(-c3c(Cl)cccc3Cl)c12	12	/	/	-3	/
c1cc(-c2nnc3n2N=C(c2ccc4c(c2)OCO4)CS3)ccn1	10	/	/	11	/
Cc1c(NC(=S)/C=C2\N(C)c3ccccc3C2(C)C)c(=O)n(-c2ccccc2)n1C	8	-5	4	-4	/
CC(=O)COc1ccc2oc(=O)cc(-c3cc4ccccc4o3)c2c1	-6	-3	13*	3	12*
Cc1c(NC(=S)N/N=C/c2cccc(O)c2)c(=O)n(-c2ccccc2)n1C	2	-4	3	-2	/
O=C(Nc1nccs1)c1cnc2sccn2c1=O	2	-10	5.8*	2	5.7*
Cn1ccsc1=NC(=O)c1cccc(C#N)c1	2	-3	5.5*	-4	1
C[C@H]1[C@@H](NC(=O)c2cccc(N(C)C)c2)CC[C@@]23CCCN2C(=O)CCC[C@@H]13	-2	/	/	-1	/
COCCCNc1nc2ccccc2nc1NS(=O)(=O)c1cccs1	1	-4	5.2*	2	3
COc1ccc(NC(=O)CSc2nnc(-c3n[nH]c4c3CCC4)n2N)cc1OC	-2	/	/	7	/
Cc1ccc(C(=O)C2=C(O)C(=O)N(CCCN(C)C)C23C(=O)N(C)c2ccccc23)o1 (configuration not stated)	1	-2	5.6*	2	6.4*
COc1ccc(C(=O)N(CN2CCCC2=O)c2nccs2)cc1OC	3	-15	7.5*	2	5.1*
COc1ccc(/C=N/NC(=O)c2cc(-c3ccccc3)nc3ccccc23)c(OC)c1	11	-6	5.4*	17	4
Cc1ccnc(N=Cc2nc(-c3ccccc3Br)oc2O)c1	2	-5	6.5*	-5	1
O=C(Nc1ccc(C(=O)O)cc1)/C(=C/c1ccc2c(c1)OCO2)NC(=O)c1cccc(Br)c1	-1	-12	4	-2	/
COC(CNC(=O)[C@H](Cc1ccccc1)NC1(C(=O)NC2CCCCC2)CCCC1)OC	-4	/	/	4	/
SMILES	GC-B act	bovine MsrA act	MsrA inhibitor	NPR1 activator	MsrA conf
Cc1ccc(-n2[nH]c(C)c(C=Nc3ccc(S(=O)(=O)Nc4nccs4)cc3)c2=O)cc1C	-1	-3	0	-8	/
CCOc1ccc2[nH]c(C(=O)N/N=C/c3cc(OC)c(OC)c(OC)c3)cc2c1	4	-5	5.4*	5	4.8*
O=C(OCC(=O)N1CCN(C(=O)c2ccco2)CC1)c1ccccc1NCCO	2	-2	4.7*	4	1
Cc1ccccc1Cn1c2ccccc2c2cnn(CC(=O)NCc3ccccn3)c(=O)c21	32	-4	2	26	/
CC(C)N1CCCCC(NC(=O)c2ccc(Br)cc2)C1=O (configuration not stated)	5	/	/	-2	/
COc1ccc(/C=N/NC(=O)c2cnccn2)cc1O	-3	-6	4.8*	-1	4.8*
O=[N+]([O-])c1ccc(CSc2nnc(-c3cccc(Cl)c3)n2Cc2ccco2)cc1	-14	/	/	-4	/

Bioassay records deposited in PubChem by several laboratories.
